We go through 40 compounds from PubChem BioAssay (NCATS).

The structures appear in SMILES notation. Records with an inconclusive call do not appear. Active and inactive are the calls of the source. Calls follow the shape of the full dose curve; tested in HEK293 reporter line.
% is scaled to controls: 0 for no effect and ±100 for the full control effect; potency is read from the fitted curve at half-maximal effect.

The test can be described thus: qHTS for Inhibitors of the Functional Ribonucleoprotein Complex (vRNP) of Lassa (LASV) Arenavirus: Viability assay - alamar blue signal for LASV Primary Screen (AID 1347083). Also: nearly all actives have a fitted effect of over 80% in size. As to conditions: cell viability, alamar blue fluorescence (LASV minigenome counter-screen); series mostly up to 57.5 µM; activity change, negative = reduced viability: at the top concentration. On the technique in general: Quantitative high-throughput screening tests each substance at several concentrations.
In the case of `COc1cc(C(=O)O[C@@H]2CC3CC[C@]2(C)C3(C)C)ccc1O`, the “activity change, negative = reduced viability” value is 19.9% (inactive).

`CCCCCCCCCCCCCC`: the “activity change, negative = reduced viability” value is -4.84% [at 115 µM] (inactive).

Turning to `C=C1C2C[C@H](O)C(C)(C)[C@@]2(O)[C@H](O)C[C@]23C[C@@](C)(O)[C@H](CC[C@H]12)[C@H]3O` (stereo not given in full), the “activity change, negative = reduced viability” value is 8.58% (inactive).

For `ClC1=C(Cl)[C@]2(Cl)[C@@H]3[C@@H](Cl)[C@H]4O[C@H]4[C@@H]3C1(Cl)C2(Cl)Cl`, the “activity change, negative = reduced viability” value is -21.7% (inactive).

For `COC(=O)c1ccc(OC)cc1`, the “activity change, negative = reduced viability” value is 4.97% [at 115 µM] (inactive).

For the compound `CCC(=O)O[C@]1(C(=O)CO)CC[C@H]2[C@@H]3CCC4=CC(=O)CC[C@]4(C)[C@@H]3CC[C@@]21C`, the “activity change, negative = reduced viability” value was -2.15% (inactive).

As to `CC(=O)OCC(=O)[C@@]1(O)CC[C@H]2[C@@H]3CCC4=CC(=O)CC[C@]4(C)[C@@H]3C(=O)C[C@@]21C`, the “activity change, negative = reduced viability” value is -1.56% (inactive).

`Oc1ccc(C=Cc2cc(O)cc(O)c2)cc1`: the “activity change, negative = reduced viability” value is -33.4% (inactive).

Regarding `CC1=CC(=O)C2=C(C)C[C@@H]3OC(=O)[C@@H](C)[C@H]3C=C12`, the “activity change, negative = reduced viability” value was -0.325% (inactive).

Consider `CC1(C)C[C@H]2C3=CCC4[C@@]5(C)CC[C@H](O)[C@](C)(CO)C5CC[C@@]4(C)[C@]3(C)C[C@H]3O[C@@H]1[C@H](O)[C@]32CO` (stereo not given in full), for which the “activity change, negative = reduced viability” value was 11.5% (inactive).

`CCOC(=O)c1cc(=O)[nH]c2ccccc12`: the “activity change, negative = reduced viability” value was -10.4% (inactive).

As to `O=C(/C=C/c1ccccc1)NCCc1cnc[nH]1`, the “activity change, negative = reduced viability” value was 18.2% (inactive).

`C=C(CC[C@]12OC(C(=O)O)C(O)(C(=O)O)C(C(=O)O)(O1)C(OC(=O)/C=C/[C@@H](C)C[C@@H](C)CC)C2O)[C@@H](OC(C)=O)[C@H](C)Cc1ccccc1` (stereo not given in full): the “activity change, negative = reduced viability” value is 8.44% (inactive).

Take `CCCCCC/C=C/C=O`: the “activity change, negative = reduced viability” value is 13% [at 115 µM] (inactive).

Regarding `COC(=O)C(O)C(O)(CCC(C)C)C(=O)OC1C(OC)=CC23CCCN2CCc2cc4c(cc2C13)OCO4` (stereo not given), the “activity change, negative = reduced viability” value is -141% (inactive).

Consider `C=C(CC[C@@H](O)C(C)(C)O)[C@H]1CC[C@]2(C)[C@@H]1CCC1[C@@]3(C)CC[C@H](O)C(C)(C)C3CC[C@]12C` (stereo not given in full), for which the “activity change, negative = reduced viability” value is 2.35% (inactive).

Consider `CC1(C)C[C@H](O)[C@]2(CO)[C@H](O)C[C@]3(C)C(=CCC4[C@@]5(C)CC[C@H](O)C(C)(C)C5CC[C@]43C)[C@@H]2C1` (stereo not given in full), for which the “activity change, negative = reduced viability” value was 5.47% (inactive).

As for `Nc1nc(Cl)nc2c1ncn2[C@@H]1O[C@H](CO)[C@@H](O)[C@H]1F`, the Potency is 2170 nM (active).

On to `C=CC(=O)c1ccc(CCCCCC)cc1`, for which the “activity change, negative = reduced viability” value was 12.8% (inactive).

As for `CC(CCC(=O)O)C1CCC2C3CC(O)C4CC(O)CC[C@]4(C)C3CCC12C` (stereo not given in full), the “activity change, negative = reduced viability” value is 38.8% (inactive).

For `C=C(C)[C@@H]1CCC2=CCC[C@@H](C)[C@]2(C)C1`, the “activity change, negative = reduced viability” value is -0.0554% [at 115 µM] (inactive).

On to `O=C1c2ccccc2C(=O)c2c(O)c(O)cc(O)c21`, for which the “activity change, negative = reduced viability” value is 6.33% [at 115 µM] (inactive).

On to `COC(=O)c1nccc2c1[nH]c1ccccc12`, for which the “activity change, negative = reduced viability” value is -11.8% (inactive).

Take `CC(C)CC(=O)[C@@H](O)Cc1ccc(O)cc1`: the “activity change, negative = reduced viability” value is 7.49% (inactive).

Turning to `CC(C)c1noc(N2CCC(COc3ccc(-c4ccc(S(C)(=O)=O)cc4)nc3)CC2)n1`, the “activity change, negative = reduced viability” value was 4.04% (inactive).

Take `C=C(C)C(COc1c2occc2cc2ccc(=O)oc12)OC(C)(C)C(O)COc1c2occc2cc2ccc(=O)oc12` (stereo not given): the “activity change, negative = reduced viability” value is 3.03% (inactive).

For the compound `CC(C)=CCCC(C)CCO` (stereo not given), the “activity change, negative = reduced viability” value was 4.76% (inactive).

As to `Nc1nc(Cl)nc2c1ncn2[C@@H]1O[C@H](CO)C(O)[C@H]1O` (stereo not given in full), the “activity change, negative = reduced viability” value is -30.5% (inactive).

Turning to `CO[C@H]1[C@@H]2C=CO[C@@H](O[C@H]3O[C@@H](CO)[C@H](O)[C@@H](O)[C@@H]3O)[C@@H]2[C@@]2(CO)O[C@@H]12`, the “activity change, negative = reduced viability” value was 13.8% (inactive).

Turning to `COc1c(O)ccc2c1-c1c3c(cc4c1C(C2)N(C)CC4)OCO3` (stereo not given), the “activity change, negative = reduced viability” value was -12.4% (inactive).

Consider `O=C1CCc2ccccc2O1`, for which the “activity change, negative = reduced viability” value is 5.8% (inactive).

`OCCc1c[nH]c2ccccc12`: the “activity change, negative = reduced viability” value was -0.0105% (inactive).

For `CC1=CC23C(=O)C(C=C(CO)[C@@H](O)[C@]2(O)[C@H]1O)[C@H]1[C@@H](C[C@H]3C)C1(C)C` (stereo not given in full), the “activity change, negative = reduced viability” value was 25% (inactive).

`COC(=O)c1ccc(=O)c2nc3/c(=C/O)c(O)cc(=O)c3[nH]c12`: the “activity change, negative = reduced viability” value was 11.8% (inactive).

Regarding `CCCCCCC(=O)OCC`, the “activity change, negative = reduced viability” value is 18% [at 115 µM] (inactive).

As for `O=C(O)C1=CO[C@@H](O[C@@H]2O[C@H](CO)[C@H](O)[C@H](O)[C@H]2O)[C@@H]2C(CO)=CC[C@H]12`, the “activity change, negative = reduced viability” value is 15.2% (inactive).

Consider `Cc1[nH]c(C=C2C(=O)Nc3ccc(S(=O)(=O)N(C)c4cccc(Cl)c4)cc32)c(C)c1C(=O)N1CCN(C)CC1`, for which the “activity change, negative = reduced viability” value is -18% (inactive).

As for `C[C@H]1CCC2[C@](C)(CO)[C@@H](O)CC[C@]2(C)[C@@]12CCC(CO)(CCO)O2` (stereo not given in full), the “activity change, negative = reduced viability” value is -1.2% (inactive).

As to `O=C(O)CC(=O)Nc1ccccc1C(=O)O`, the “activity change, negative = reduced viability” value is 5.85% (inactive).

Consider `Cn1cc(C=C2C(=O)Nc3cccnc32)c2ccccc21`, for which the “activity change, negative = reduced viability” value is -33.6% (inactive).
